Molecules are shown by their SMILES. The panel holds about 83,000 compounds, 20% with a hit somewhere; the sample as a whole holds those more often.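 The endpoint reported here, percent growth, reads 100 for growth as untreated, 0 for no net growth and -100 for all cells dead.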 Unmarked numbers belong to inactive results. Active and inactive are the calls of the source.

For the experiment, the system named is HCC-2998 colon. As to the kind of experiment: NCI-60 one-dose screen, 48 h (100 = growth as untreated, 0 = no growth, -100 = all killed). Particulars: 10 µM. The procedure:
Growth inhibition of the HCC-2998 human tumor cell line is measured as a screen for anti-cancer activity. Cells are grown in 96 well plates and exposed to the test compound for 48 hours. Compounds are tested at a single concentration, which is 10^-5 M for most compounds. The reported endpoint is percent growth (GI% or GIPRCNT), where numbers from 0 - 100% represent growth inhibition, and numbers from -100% - 0 represent cell death. For example, a value of 40 represents 60% growth inhibition. A value of 0 means no net growth occurred over the course of the experiment. A value of -40 indicates 40% of cells at the beginning of the experiment died by the end of the experiment. A value of -100 means all cells are dead at the end of the experiment.
NCI-60 Human Tumor Cell Lines Screen was performed using the standard one-dose NCI protocol, which is described in more detail at https://dtp.cancer.gov/discovery_development/nci-60/default.htm.
Compounds with GIPRCNT values below 10 were considered active. Activity score was based on GIPRCNT using the following formula: […]
Score is 0 for GIPRCNT values of 100 or above, 50 for GIPRCNT values of 0, and 100 for GIPRCNT values of -100.
For `Cc1[nH]c(/C=C2\C(=O)Nc3ccc(F)cc32)c(C)c1C(=O)NC[C@H](O)CN1CCOCC1`, the growth is 41%.

In the case of `CO[C@H](C(=O)N[C@@H](CCCCNC(=O)OCc1ccccc1)C(=O)OC(C)(C)C)[C@@H]1Cc2cc3cc(OC4CC(OC5CC(O)C(O)C(C)O5)C(O)C(C)O4)c(C)c(O)c3c(O)c2C(=O)[C@H]1OC1CC(OC2CC(OC3CC(C)(O)C(O)C(C)O3)C(O)C(C)O2)C(O)C(C)O1` (stereo not given in full), the growth was -5.55% (active).

Regarding `Cc1cc(C(=O)Nc2cc(Oc3ccc4nc(NC(=O)C5CC5)cn4n3)ccc2C)n(C)n1`, the growth was 2.16% (active).

Regarding `COc1cc2c(Oc3ccc(NC(=O)C4(C(=O)Nc5ccc(F)cc5)CC4)cc3F)ccnc2cc1OCCCN1CCOCC1`, the growth was 7.76% (active).

`C/C(=C(/c1ccc(Cl)cc1)c1ccc(OCCN2CCCCCC2)cc1)c1ccccc1`: the growth is 93.8%.

`N#Cc1cc2[nH]c3ccc(OC(F)(F)F)cc3c2oc1=O`: the growth is 83.3%.

`O=C1C=CC2(NN=C(c3ccccc3)N2c2cccc(Cl)c2)c2cccc(O)c21` (stereo not given): the growth is 90.8%.

As for `CC(=O)OC(C(=O)c1ccccc1)c1ccccc1` (stereo not given), the growth is 112%.

For the compound `CCN(CC)CCNc1ccc(N=Nc2cnc3ccccc3c2)c2ccccc12`, the growth was -95.4% (active).

For the compound `N#CCNC(=O)c1ccc(-c2ccnc(Nc3ccc(N4CCOCC4)cc3)n2)cc1`, the growth is 30.8%.

For `O=C1C=CC2(NN=C(c3ccccc3)N2c2cccc(Cl)c2)C(Cl)=C1` (stereo not given), the growth was 105%.

`CCOc1ccc(N=C(C)Nc2ccc(OCC)cc2)cc1`: the growth is 104%.

For `Cc1cc2c(-c3nc4ccccn4c3Nc3cccc4ccccc34)c(O)c(O)cc2c(O)c1-c1c(C)cc2c(-c3nc4ccccn4c3Nc3cccc4ccccc34)c(O)c(O)cc2c1O`, the growth is 41.8%.

Take `Clc1ccc(C(Cn2ccnc2)OCc2ccsc2Cl)c(Cl)c1` (stereo not given): the growth is 53.8%.

Take `CN1C/C=C\CCOc2cccc(c2)-c2ccnc(n2)Nc2cccc(c2)C1`: the growth was -40% (active).

As to `CN1CCN(c2nc(NCCNc3ccnc4cc(Cl)ccc34)c3ccccc3n2)CC1`, the growth is 9.65% (active).

Regarding `COc1ccc(-c2nocc2-c2cc(OC)c(OC)c(OC)c2)cc1`, the growth is 13.4%.

In the case of `Cc1cc(C)n(CC(=O)Nc2ccc(-c3nc4ccccc4s3)cc2)n1`, the growth is 92.9%.

Consider `NN1C(=O)CSC1=S`, for which the growth is 110%.

Take `CCCCN1C(=O)c2cccc3c(-c4ccc5c(c4)ncn5C4CCCCC4)ccc(c23)C1=O`: the growth was 102%.

`CCCCn1c(C)nc2cc(Nc3nc(N4CCCCC4)nc4nc[nH]c34)ccc21`: the growth was 66.2%.

Take `COC(=O)C1=C(C(=O)OC)C23C=C(C)C1C2=C(C)C1(CC1)[C@@](C)(O)C3=O` (stereo not given in full): the growth was -22.1% (active).

For the compound `Cn1cnc2c(F)c(Nc3ccc(Br)cc3Cl)c(C(=O)NOCCO)cc21`, the growth was -10.2% (active).

Take `CNC(=O)c1nn(C)c2c1C(C)(C)Cc1cnc(Nc3ccc(N4CCN(C)CC4)cc3)nc1-2`: the growth is 10.4%.

As to `N#CC1(C#N)C(c2cccs2)NC(c2cccs2)C1(C#N)C#N` (stereo not given), the growth was 100%.

As to `CNC(=O)c1cc(Oc2ccc(NC(=O)Nc3ccc(Cl)c(C(F)(F)F)c3)c(F)c2)ccn1`, the growth was -80.8% (active).

As for `CCCCN1CCCC[C@@H]1C(=O)N[C@H](C(=O)N(C)[C@H](CCc1nc(C(=O)N[C@@H](Cc2ccccc2)C[C@H](C)C(=O)OC)cs1)C(C)C)C(C)C`, the growth is 67.6%.

Turning to `COC(=O)[C@]12CC[C@@H](C)[C@H](C)[C@@H]1C1=CC[C@@H]3[C@@]4(C)C(C#N)=CC(C)=C4CC[C@@]3(C)[C@]1(C)CC2`, the growth is 80%.

Regarding `C[C@@H](Oc1cc(-n2cnc3ccc(CN4CCN(C)CC4)cc32)sc1C(N)=O)c1ccccc1C(F)(F)F`, the growth is 14.1%.

Consider `Cc1ccc(Nc2nccc(N(C)c3ccc4c(C)n(C)nc4c3)n2)cc1S(N)(=O)=O`, for which the growth is -5.85% (active).

For the compound `CCN(CCN(C)C)C(=O)CNCc1cc(C(N)=O)ccn1`, the growth was 94.2%.

As for `CCOC(=O)C1=C(C)N=C2Sc3cccc(OC)c3N2[C@H]1c1ccccn1`, the growth was 93.2%.

On to `COc1cc(Nc2ncc(F)c(Nc3ccc4c(n3)N(COP(=O)(O)O)C(=O)C(C)(C)O4)n2)cc(OC)c1OC`, for which the growth was 66.8%.

In the case of `COc1ccc(Cl)c(Nc2nc3ccccc3nc2NS(=O)(=O)c2cccc(NC(=O)C(C)(C)N)c2)c1`, the growth was 54.8%.

For the compound `CCc1cc2c(c3ccc(C(=O)CBr)cc13)CCCC2`, the growth was 103%.

On to `CCCCn1c(C)nc2ccc(Nc3nc(N4CCN(C)CC4)nc4nc[nH]c34)cc21`, for which the growth was 83.6%.

On to `NS(=O)(=O)c1ccc(CCN2C(=O)/C(=C\c3ccc(Cl)cc3)C=C2c2ccc3ccccc3c2)cc1`, for which the growth was 94.8%.

On to `COc1ccc(S(=O)(=O)N(C(C)=O)c2ccccc2/C=C/c2cc[n+]([O-])cc2)cc1`, for which the growth was 8.66% (active).

In the case of `CCN(CC)c1cc2oc3cc(N)cc(=N)c-3nc2cc1C`, the growth is 100%.

For `COc1cc(F)c(F)c(Nc2ccc(I)cc2F)c1NS(=O)(=O)C1(C[C@H](O)CO)CC1`, the growth was -23.6% (active).
